FLuc modulator: firefly luciferase modulation, counter-screen for miR-21 project. P08659. purified FLuc, Km substrates, luminescence inhibition. Potency, µM (titrated, usually from 57.5 µM), inactives show at the top dose activity change, negative = inhibition, actives largely listed as inhibitors. 360,000 compounds, 6.9% hits;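 note: plate controls were vehicle for no effect and reference inhibitor for full effect; nearly all actives have a fitted effect of over 55% in size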
Target sequence (P08659 whole entry, looked up): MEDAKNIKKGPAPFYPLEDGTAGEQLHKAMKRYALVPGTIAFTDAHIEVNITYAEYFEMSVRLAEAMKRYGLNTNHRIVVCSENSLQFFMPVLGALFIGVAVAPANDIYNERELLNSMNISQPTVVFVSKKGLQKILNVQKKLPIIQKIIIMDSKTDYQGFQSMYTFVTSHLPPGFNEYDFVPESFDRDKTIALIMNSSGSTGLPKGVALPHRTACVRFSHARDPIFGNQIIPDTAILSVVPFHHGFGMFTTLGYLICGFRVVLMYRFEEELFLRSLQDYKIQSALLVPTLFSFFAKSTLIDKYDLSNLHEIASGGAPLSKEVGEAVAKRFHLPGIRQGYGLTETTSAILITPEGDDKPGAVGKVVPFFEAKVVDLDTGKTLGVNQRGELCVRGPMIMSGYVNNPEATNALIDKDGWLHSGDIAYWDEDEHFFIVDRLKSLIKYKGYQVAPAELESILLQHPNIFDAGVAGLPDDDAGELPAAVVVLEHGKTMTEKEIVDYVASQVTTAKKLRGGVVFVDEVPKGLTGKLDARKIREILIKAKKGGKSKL
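Purified P. pyralis luciferase (10nM final) with 10uM D-luciferin and 10uM ATP (Km levels) in 50mM Tris acetate pH 7.5, 10mM Mg acetate, 0.01% Tween-20, 0.05% BSA; qHTS 6-point titration, ~60 µM downward; luminescence read.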
SMN2 splice enh: SMN2 splice variant enhancement; HEK293 SMN2-luciferase splicing reporter, luminescence, 30-36 h; Potency, µM (series often up to 46.1 µM), for the others: at the highest dose activity change, positive = activation, most hits filed as activators; 210,000 compounds, 2.8% hits; AID 1458; note: % of control where 0% means no effect; nearly all actives have a fitted effect of over 55% in size
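HEK293 cells carry an SMN2 minigene-luciferase reporter in which exon 7 inclusion puts luciferase in frame. Cells were seeded at 2000 cells/well, attached for 10-12 hours, then exposed to compounds for 30-36 hours at 37C before ONE-Glo luminescence.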
Rab9 prom act: Rab9 promoter activation; AID 485297; Potency, µM (highest dose often 9.22 µM), for the others: at the highest dose activation, negative = inhibition, usual class: activators; 320,000 compounds, 2.8% hits; Huh7 Rab9 promoter-luciferase reporter, luminescence, 24 h; note: % of control where 0% means no effect; nearly all actives have a fitted effect of over 60% in size
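Luminescence read-out: Huh7 cells stably expressing Rab9-luciferase, treated 24 h with compound at 37 °C, then lysed with luciferase reagent for 10 min at ambient before reading.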
ELG1 genotoxic: inducers of genotoxicity in HEK293T ELG1-luciferase cells; 330,000 compounds, 1.3% hits; Potency, µM (series often up to 46 µM), inactives show top-dose activity change, positive = activation, actives largely listed as activators; AID 504466; HEK293T ELG1-luciferase reporter, luminescence, 16 h; note: % of control where 0% means no effect; nearly all actives have a fitted effect of over 60% in size
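DMSO vehicle served as control against compound-treated ELG1-luciferase HEK293T cells; exposure lasted 16 hr at 37 °C and 5% CO2, followed by ONE-Glo luminescence detection after 30 min.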
NPC1 promoter act: NPC1 promoter activation. Huh7 NPC1 promoter luciferase reporter, 24 h. Potency, µM (highest dose often 9.22 µM), for the others: top-dose activation, actives largely listed as activators. 320,000 compounds, 2.4% hits. AID 485313; note: % of control where 0% means no effect; nearly all actives have a fitted effect of over 60% in size
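Huh7 reporter cells (NPC1 promoter driving luciferase) are dosed with compound for 24 h at 37 °C, 5% CO2; luciferase detection reagent is then added and luminescence measured after 10 min at ambient temperature.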
* hit, by the source's call; ? = inconclusive; . = not tested or not shown; [ ] = remark or other dose. Most compounds without a hit are left out; they make up all but 7.4% or so of the library. Calls come from the whole dose curve; as a rule, active = well fitted curve in the direction sought with a large enough effect; inconclusive = small, poorly fitted or top-dose-only effect, or another doubt; inactive = no such curve, though single readings can be large; an effect the other way counts as inactive or inconclusive. Potency is the fitted concentration of half-maximal effect.

SMILES	FLuc modulator	SMN2 splice enh	Rab9 prom act	ELG1 genotoxic	NPC1 promoter act
Clc1ccccc1/C=C/c1ccnc2ccccc12	19µM*	.	17%	4%	14%
Cc1cc(NC(=S)Nc2ccc(C)c(Cl)c2)n[nH]1	17µM*	18µM*	?	?	?
O=C(Nc1ccc(CN2CCOCC2)cc1)c1ccc(Br)cc1	?	.	12%	?	?
COc1ccc(CNC(=O)CSc2nc(SC)ns2)cc1	-9%	.	-3%	0%	3%
Cc1cc(Cl)ccc1OCC(=O)NCc1ccncc1	-8%	-31%	-4%	1%	-4%
COc1ccc(C(=O)Nc2cccc(-c3ccc(N4CCOCC4)nn3)c2)cc1	2.4µM*	.	4µM*	2%	?
Cc1noc(C)c1S(=O)(=O)Nc1ccc(C(=O)Nc2ccc(Br)cc2)cc1	?	5%	.	.	.
Cc1c(C(=O)Nc2ccc(Cl)cn2)oc2ccccc12	-6%	?	21%	?	28%
COc1ccccc1NC(=O)Nc1ccc(-n2ccc(C(F)(F)F)n2)cc1	11µM*	.	2.8µM*	-1%	?
Cc1ccc(C2c3c(-c4cc(C)ccc4O)n[nH]c3C(=O)N2Cc2ccco2)cc1 (stereo not given)	-12%	-22%	.	.	.
COc1ccccc1/C=C/C(=O)NCCC1=CCCCC1	11µM*	11µM*	3.2µM*	?	4µM*
COc1ccc(S(=O)(=O)NCC(c2cccs2)S(=O)(=O)c2ccccc2)cc1OC (stereo not given)	-3%	.	.	.	.
COc1cccc(/C=C2\SC(=S)N(NC(=O)c3ccncc3)C2=O)c1	2%	.	-3%	1%	0%
CCOC(=O)C1=C(C)N=C2c3ccccc3C(=O)C2C1c1ccc(Cl)cc1 (stereo not given)	0%	-4%	-6%	-5%	-4%
Cc1ccc(NC(=O)c2cc(-c3ccc4c(c3)OCO4)on2)cc1	-5%	-3%	20%	17%	1%
O=C(Nc1ccc2oc(-c3cccc4ccccc34)nc2c1)c1ncn[nH]1	?	?	2.8µM*	?	?
Cc1cc(C)n(-c2ccc(C(=O)Nc3sccc3C(N)=O)cc2)n1	6.7µM*	13µM*	?	?	?
O=C(Nc1cccnc1)Nc1ccc2c(c1)OCO2	12µM*	?	?	17%	?
O=C(Nc1ccon1)c1cc2c(s1)CCCCCC2	6µM*	13µM*	3.5µM*	4.5µM*	3.2µM*
O=C(Nc1nc2ccccc2[nH]1)c1ccc(Cl)c([N+](=O)[O-])c1	?	13µM*	-1%	?	-3%
CSC1=NC(=O)/C(=C\c2cccc3ccccc23)S1	7.6µM*	1%	-6%	6%	-16%
CCOc1ccccc1CNC(=O)c1cnc2sc(N3CCCC3)nn2c1=O	-10%	.	.	.	.
Clc1ccc(-c2nnc(NC3=NCCCCC3)o2)cc1	0.43µM*	?	0.32µM*	?	0.35µM*
O=C(Nc1ccc(S(=O)(=O)Nc2ncccn2)cc1)c1ccccc1NS(=O)(=O)c1ccc(F)cc1	?	-7%	-5%	0%	-10%
Cc1ccc(NC(=S)NNC(=O)c2nnn(-c3ccccc3)c2C)cc1	?	15%	0%	0%	-3%
SMILES	FLuc modulator	SMN2 splice enh	Rab9 prom act	ELG1 genotoxic	NPC1 promoter act
CCn1c(CN2CCC(C)CC2)nc2cc(NC(=O)COc3ccc(Cl)c(C)c3)ccc21	-4%	.	.	.	.
CCOc1ccc(NC(=O)CCC(=O)NNC(=O)COc2ccc(C)cc2)cc1	1%	-13%	-2%	7%	-9%
O=C(/C=C/c1ccc2c(c1)OCO2)NC1CCCC1	15µM*	.	0%	15%	4%
CCOC(=O)c1ccc(NC(=O)c2csc3c2CCCC3)cc1	?	-7%	.	.	.
CCCCN(S(=O)(=O)c1ccccc1)S(=O)(=O)c1ccccc1	3%	.	-1%	-1%	-4%
COC(=O)c1ccc2c(c1)C(C)(C)C(/C=C/c1ccccc1O)=[N+]2C	15µM*	-93%	-45%	?	-42%
COc1ccccc1-c1nn2c(-c3ccco3)nnc2s1	5.4µM*	24%	?	18µM*	?
COc1ccc(C(=O)OCC(=O)NC2CC2)cc1OC	2%	.	-3%	-1%	-2%
CC(=O)N=c1sc2ccccc2n1C	-1%	-16%	14%	14%	-3%
O=C(O/N=C(\c1ccccc1)c1ccccn1)c1ccc(Cl)c(Cl)c1	2%	-26%	-3%	0%	-3%
COc1ccc(/C=C/C(=O)NC(=S)Nc2cc([N+](=O)[O-])ccc2O)cc1OC	7.6µM*	3%	1%	2%	-1%
N#C/C(=C\c1ccc(OCc2ccc(C(=O)O)cc2)cc1)C(=O)N1CCOCC1	17µM*	1.6µM*	2.8µM*	?	?
COc1ccc(C(=O)C2CCCN(C(=O)c3cccs3)C2)cc1F (stereo not given)	-8%	.	-1%	-3%	0%
CCOC(=O)c1cnc2c(-c3ccccc3)cnn2c1C	1.9µM*	11µM*	1.6µM*	8.2µM*	2.5µM*
COc1cccc(C(=O)/C=C2\Sc3ccccc3N2C)c1	1.1µM*	6.3µM*	0.89µM*	1.5µM*	0.71µM*
O=C(CCc1nnc(CCCCc2ccccc2)o1)N(CCO)Cc1ccccc1	-5%	.	-2%	-2%	-2%
O=C(OCc1ccccc1)c1cccc(-c2nnc(-c3ccccc3)o2)c1	-19%	?	?	?	1.6µM*
COc1cc(/C=C(\C#N)C(=O)NCC2CCCO2)ccc1O (stereo not given)	-4%	11%	-3%	5%	-2%
Oc1c(C=Nc2ccccc2Cl)[nH]c2ccccc12	?	.	3.5µM*	?	2.8µM*
C#CCNC(=O)/C=C/c1ccc(C)cc1	11µM*	13µM*	4µM*	?	3.2µM*
O=C(NCc1ccccc1)c1noc2c1CCCCC2	21µM*	25µM*	1.6µM*	?	3.5µM*
Cc1cc(C(=O)COC(=O)c2ccccc2Br)c(C)n1CC1CCCO1 (stereo not given)	0.11µM*	.	-34%	?	-30%
CCCCNC(=O)c1cccc(NC(=O)c2nsc3ccccc23)c1	4.8µM*	.	.	.	.
Cc1ccc(NC(=O)CSc2cn[nH]n2)cc1	1%	.	0%	-15%	-1%
CCc1ccccc1NC(=O)Nc1ccc(F)cc1	?	.	15%	1%	0%
CC(C)(C)c1ccc(-c2nc3cc(N)ccc3o2)cc1	0.43µM*	.	0.63µM*	1.3µM*	0.32µM*
Cc1ccc(Cl)cc1N1CCN(S(=O)(=O)c2ccc3c(c2)CCN3C(=O)C2CCC2)CC1	1%	-1%	.	.	.
O=C(CNC(=O)c1ccccc1F)NCCc1ccc(Cl)cc1Cl	1%	.	-1%	0%	-5%

Bioassay records deposited in PubChem by National Center for Advancing Translational Sciences (NCATS).
